Source: PubChem BioAssay AID2289 (National Center for Advancing Translational Sciences (NCATS), 2010)
The campaign covered roughly 340,000 compounds. About 3,300 (0.97%) were called active. Roughly 9% stayed inconclusive and do not appear here. The call rests on the fitted dose curve; in most records, active means well fitted inhibition curve with a large enough effect; inconclusive means small, poorly fitted or top-dose-only effect, or effect the other way; inactive means flat fitted curve, though single readings scatter. The list shows a part of the results.

Test: qHTS Assay for Modulators of miRNAs and/or Inhibitors of miR-21; further: nearly all actives have a fitted effect of over 55% in size
Settings: HeLa miR-21-FLuc reporter, luciferase luminescence, 48 h; actives lower the signal
Description: MLSCN Grant: 1 R21 NS059478-01 Assay Provider: Qihong Huang, The Wistar Institute NCGC Assay Overview: MicroRNAs (miRNAs) are endogenously encoded small (~20-25 nucleotides), nonprotein-coding RNAs that are involved in post-transcriptional repression of target messenger RNAs (mRNAs) (Le and Hannon, 2004). Estimated to be involved in the regulation of 30% of all protein-coding mRNAs (Filipowicz et al., 2008), miRNAs play a significant role in many biological processes including cellular differentiation and tissue development (Ghildiyal and Zamore, 2009).
NCGC Assay Protocol Summary: Reagents: HeLa cells stably expressing firefly luciferase (FLuc) under the control of a CMV promoter (upstream) and a miR-21 binding sequence directly downstream of the gene. These cells endogenously express miR-21. Control compounds used were compound C3 (provided by collaborator), N6-phenyladenosine (MP Biomedicals, 0215379625), and DMSO. Assay Summary: 6uL of HeLa miR-21-FLuc cells in assay buffer (DMEM, Invitrogen #21063-029; 10% FBS, HyClone #SH30071.03) were dispensed at 2000cells/well (3.3 x 10^5 cells/mL) into Greiner solid-white TC-treated 1536-well plates using a Multidrop Combi (Thermo Fisher Scientific). Plates were incubated for one hour at 37 degree Celsius, 95% humidity, 5% CO2. These assay plates were then treated with 23nL of compound or DMSO using a Kalypsys pin tool, which allows for delivery of a 24-point titration of each compound to the assay plate, with a final compound concentration ranging from approximately 40uM to 5pM. Assay plates were then incubated for 48 hours. After incubation, plates were allowed to come to RT for one hour prior to delivery of 3uL of 3X luciferase detection reagent. After a 15 minute incubation to allow for cell lysis, luciferase activity was measured using a ViewLux CCD imager (PerkinElmer), with an average exposure time of 2-12 seconds. Keywords: NIH Roadmap, MLPCN, MLSMR, qHTS, miR-21, microRNA, firefly luciferase, FLuc.
Potency means the concentration at half of the fitted maximal effect.

Potency, active:
COc1ccc(/C=C2\Cc3ccccc3C2=O)cc1OC 14.7 µM
CCCc1cc(C(=O)Nc2cc(Cl)ccc2O)no1 2.07 µM
Cc1ccc(/C=N/NC(=S)N2CCOCC2)cc1 13.1 µM
CN(C)c1ccc(/C=N/N=C/c2ccccc2O)cc1 2.61 µM
CCCSc1nsc(NC(=O)CC)n1 0.521 µM
CCN(CC)C(=O)c1sc2nc(-c3ccccc3)ccc2c1N 1.47 µM
COCCNC(=O)c1cc2oc3ccccc3c2n1C 14.7 µM
COC(=O)c1sc(-c2ccc(C(C)(C)C)cc2)cc1NC(=O)COCC(=O)O 11.7 µM
Cc1ccc(-c2nnc(NC(=O)c3ccco3)s2)cc1 1.47 µM
O=C(NNC(=S)Nc1ccccc1)c1ccc2ncccc2c1 8.26 µM
CC(C)(C)c1nnc(NC(=O)c2ccc3c(c2)OCO3)s1 1.47 µM
COc1ccc(-n2ncc3c(NCCCn4ccnc4)ncnc32)cc1 10.4 µM
COc1ccc(C(=O)Nc2ccccc2C(=O)O)cc1Cl 4.65 µM
Cc1ccc2oc(-c3cccc(NC(=S)NC(=O)c4cccs4)c3)nc2c1 4.14 µM
Cc1ccc2c(c1)sc1nc(=O)n(-c3ccccc3)c(=O)n12 0.131 µM
Cc1ccccc1C(=O)O/N=C(\N)c1ccncc1 6.56 µM
CN(c1ccccc1)S(=O)(=O)c1nnc(NC(=O)c2cccs2)s1 0.117 µM
CCCc1ccc2oc(C(=O)N(C)Cc3ccn[nH]3)c(C)c2c1 10.4 µM
O=C(NC1CCCCC1)c1ccc(-c2cccc([N+](=O)[O-])c2)o1 1.31 µM
CCCCNC(=O)c1cc(-c2ccc(F)cc2)on1 3.29 µM
C=CCNc1nc(Nc2ccccc2F)nc(OCC)n1 5.85 µM
NC(=O)c1sc2nc(-c3ccccc3)ccc2c1N 1.85 µM
COc1cc2ccccc2cc1C(=O)Nc1ccc(N2CCN(C)CC2)cc1 7.36 µM
O=C(c1ccccc1)c1cnc(-c2ccc(Cl)cc2)s1 0.464 µM
CCOc1ccc(-c2cn3nc(CC(C)C)sc3n2)cc1 2.93 µM
O=C(NC1CCCC1)c1cc(-c2ccccc2Cl)on1 1.65 µM
CCOC(=O)c1ccccc1N/C=C/C(=O)c1cccs1 9.27 µM
CCC1CCCCN1CCCNC(=O)c1ccc2nc(N3CCC(C)CC3)sc2c1 (configuration not stated) 0.0656 µM
COC(=O)c1c(-c2cccs2)csc1NC(=O)c1cccc(Cl)c1 0.656 µM
CC1CCN(c2nc3ccc(C(=O)NCCCN4CCCCC4C)cc3s2)CC1 (configuration not stated) 0.0656 µM
O=c1[nH]c(COc2ccc(Cl)cc2Br)nc2ccccc12 3.29 µM
Cc1cc(/C=C\c2ccccc2)nc2ccccc12 7.36 µM
COc1ccc(CCNc2ncccc2C#N)cc1OC 6.56 µM
O=C(O)c1ccc(N/N=C2/CCCc3ccccc32)cc1 6.56 µM
CCC(C)C(=O)N1CCc2cc(-c3csc(N)n3)ccc21 (configuration not stated) 1.65 µM
CC(=O)c1ccc(NS(=O)(=O)c2cccc(C)c2)cc1 11.7 µM
CCOC(=O)c1sc(-c2ccc(OC)cc2)cc1N 0.927 µM
COc1ccccc1C(=O)OCc1cc(=O)n2nc(C3CC3)sc2n1 13.1 µM
CCOC(=O)/C=C/c1cnn(-c2ccccc2)c1 2.33 µM
Clc1ccc2nc(N3CCCCC3)sc2c1 2.07 µM
COc1ccc(-n2ncc3c(N4CCCc5ccccc54)ncnc32)cc1 0.414 µM
O=C(Cc1cccs1)NCc1cc(Cl)cc(Cl)c1 14.7 µM
Cc1nn(-c2ccccc2)c(Cl)c1/C=N/NC(=O)c1ccccc1F 4.65 µM
O=C(NC1CCCCC1)c1ccc(-c2ccccc2[N+](=O)[O-])o1 1.17 µM
CC1CCC/C(=C\Nc2ccc(O)cc2)C1=O (configuration not stated) 10.4 µM
Cc1nc(SCc2ccccc2)nc2c1CCC2 5.85 µM
C=CCN(C(=O)c1oc2c(Cl)cc(C)cc2c1C)C1CCS(=O)(=O)C1 (configuration not stated) 10.4 µM
COc1ccc(C(=O)/C=C/c2ccc(OC)cc2OC)c(O)c1 6.56 µM
Cc1ccc(-n2ncc3c(SCc4ccccc4)ncnc32)cc1 3.29 µM
c1ccc(Cn2nc(-c3ccccc3)nc2-c2ccccc2)cc1 16.5 µM
CC(C)Nc1cc(C(C)(C)C)nc2c(-c3ccccc3)cnn12 6.56 µM
O=C(Nc1ccc(Cl)cc1Cl)c1ccc2ncsc2c1 2.33 µM
COc1ccc(CNC(=S)N/N=C(/C)c2ccccc2)cc1 11.7 µM
CCCn1cnc2cc(NCc3cccs3)ccc21 7.36 µM
Cc1ccc2oc(C(=O)N3CCCCCC3)c(C)c2c1 6.56 µM
COc1cc(Cl)ccc1OCc1cc(C(=O)N(C)CCc2cnn(C)c2)no1 5.85 µM
COc1cc(NC(=O)c2cc(-c3cccc(OC)c3)n[nH]2)cc(OC)c1 3.29 µM
O=c1c2ccccc2nnn1CSc1nc2ccccc2[nH]1 4.65 µM
Cn1cc([N+](=O)[O-])c(C(=O)Nc2ccc3nc(-c4ccccc4)[nH]c3c2)n1 14.7 µM
COc1ccc(/C(N)=N/OC(=O)Cc2cccs2)cc1 6.56 µM
COC(=O)c1ccc(N2OC3(C)C=CC2CC3)cc1 (configuration not stated) 13.1 µM
CCN(CC)C(=O)c1ccc(-c2cccs2)s1 6.56 µM
CC12CN3CCN(CC(C3)/C1=N\NC(=O)c1ccccc1N)C2 10.4 µM
Nc1c(Br)cc2oc(-c3ccccc3)nc2c1Br 2.07 µM
Cc1c(/C=C/C(=O)c2ccccc2O)cnn1C 3.69 µM
O=C(CC12CCC(CC1)C2)NCc1ccc2c(c1)OCO2 16.5 µM
O=C(CC(Nc1ccc(F)cc1)C(=O)OCC(=O)c1cccs1)c1ccccc1 (configuration not stated) 3.29 µM
Cc1ccc2oc(-c3cccc(NC(=O)Cn4cnc5c(=O)n(C)c(=O)n(C)c54)c3)nc2c1 6.56 µM
CCN1CCN(Cc2ccc(NC(=O)Nc3ccc(SC)cc3)cc2)CC1 14.7 µM
Cc1cccc(NC(=O)c2cc(-c3cc(C)ccc3O)n[nH]2)c1 1.04 µM
CC(=O)Nc1ccc(C(=O)NCCc2ccccc2)cc1 7.36 µM
CCCC(=O)OCC(=O)Nc1ccc(N=Nc2ccccc2)cc1 3.69 µM
O=C(NNc1ncnc2ccccc12)c1cccc(Cl)c1 0.927 µM
O=C(Nc1cc(F)c(Br)cc1F)c1ccc(Cl)cc1 3.29 µM
CCCSc1nnc(Nc2ccccc2C)s1 5.85 µM
O=c1[nH]n(Cc2ccccc2)c(=O)c2ccccc12 13.1 µM
O=C(NC(=S)Nc1nc2ccccc2s1)c1cccs1 0.521 µM
Cc1ccc2nc(NC(=S)NC(=O)c3cccs3)sc2c1 0.656 µM
O=S(=O)(c1cc(F)ccc1F)N1CCC2(CC1)OCCO2 5.21 µM
COc1ccc(C(=O)c2cc3cccc(OC)c3o2)cc1 3.29 µM
COc1cc(OC)c(C(=O)Nc2ccc3ccccc3c2)cc1OC 2.93 µM
COc1ccc(NC(=O)c2sc3nc[nH]c(=O)c3c2C)cc1 5.85 µM
COc1cc2ccccc2cc1C(=O)NC(=S)Nc1cccc(C(=O)O)c1 14.7 µM
COc1ccc(NC(=O)c2ccc3nc[nH]c3c2)cc1 7.36 µM
O=C(Nc1ccc2ccccc2c1)c1cc(F)c(F)cc1Cl 0.656 µM
COc1cccc2cc(C(=O)N3CCc4ccccc4C3)c(=O)oc12 16.5 µM
COc1cc(OC)c(C(=O)Nc2ccc(N(C)C)cc2)cc1OC 8.26 µM
COc1cccc(NC(=O)c2cc3cccc(OC)c3o/c2=N\O)c1 0.414 µM
COc1ccc(-c2cccc(C(=O)Nc3cccc(C(=O)O)c3)c2)cc1 6.56 µM
COc1cccc2cc(C(=O)Nc3ccc(C)cc3)c(=O)oc12 0.736 µM
COc1ccc(C(=O)Nc2ccc3cn[nH]c3c2)c(OC)c1 4.65 µM
COc1cccc(NC(=O)c2cc3ccccc3cc2OC)c1 2.33 µM
CCOC(=O)CC(NC(=O)c1cc2cccc(OC)c2oc1=O)c1ccc(OC)cc1 (configuration not stated) 16.5 µM
COc1ccc(C(c2c(O)ccc3ccccc23)N2CCOCC2)c(OC)c1 (configuration not stated) 11.7 µM
Cc1ccsc1C1NC(=O)c2c(sc3c2CCCC3)N1 (configuration not stated) 5.85 µM
CCN(CC)c1ccc(NC(=O)C2CC3CCC2C3)cc1 (configuration not stated) 10.4 µM
O=[N+]([O-])c1cc(C(F)(F)F)ccc1NCCOc1ccccc1 7.36 µM
O=[N+]([O-])c1ccccc1NCCOc1ccccc1 7.36 µM
Cc1cccc(C(=O)NC2CCCCCCC2)c1 2.93 µM
O=C(NC1CC1)c1ccc(-c2ccccc2)cc1 3.69 µM
O=C(NC1CCCCC1)c1ccc2c(c1)OCCO2 2.93 µM
N#Cc1ccc(C(=O)NC2CCCCCCC2)cc1 5.85 µM
N#Cc1nc(COc2ccccc2F)oc1N1CCCCCC1 16.5 µM
N#Cc1nc(-c2ccccc2Cl)oc1N1CCCCC1 16.5 µM
N#Cc1nc(COc2ccccc2)oc1N1CCCCC1 13.1 µM
Cc1cccc(NC(=O)c2cc(-c3cc(C)c(C)cc3O)n[nH]2)c1 0.736 µM
COc1ccc(-c2nnc(SCC(=O)c3ccc[nH]3)n2-c2ccccc2)cc1 13.1 µM
